# Values without a mark were called inactive. Results filed as inconclusive are left out. A call without a number means that no potency is given here. Calls of active or inactive are those of the source. Unless noted, calls follow the shape of the dose curve; as a rule, active = well fitted curve in the direction sought with a large enough effect; inconclusive = small, poorly fitted or top-dose-only effect, or another doubt; inactive = no such curve, though single readings can be large; an effect the other way counts as inactive or inconclusive.
# Tests used:
# [1] = Cell Viability - Mesenchymal (AID 546); conditions: mesenchymal cells viability, qHTS; activity change, negative = cytotoxicity: at 91.7 µM (top of the series);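 also: cells exposed to compound for 40 hours before reading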; also: potency is read from the fitted curve at half-maximal effect
# Procedure, shortened: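 Human renal mesenchymal cells (glomerulus-derived), 1000 cells/well, 5 hr 37 °C pre-incubation; compound 40 hr, 37 °C; CellTiter-Glo, 20 min RT; luminescence; AC50 via Hill equation.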
# [2] = molecular target: 3',5'-cyclic-AMP phosphodiesterase 4B (Homo sapiens) (UniProt Q07343); test: qHTS Assay for Inhibitors of PDE-IV (AID 607; active = well fitted activation curve with a large enough effect in the main read-out, with a control signal flat, not every such curve was filed as active)
# Procedure, shortened: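 ACTOne HEK293 cells carry a modified cAMP-gated CNG channel and express endogenous PDE4; plated 1000 cells/well, compounds up to 22.9 uM final. Membrane-potential dye fluorescence (ex 535/em 590) was read; parental cells received 10 uM forskolin + 100 uM RO 20-1724.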
# [3] = Cellular Toxicity (caspase-3) HepG2 (AID 654);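 also: cells exposed to compound for 16 hours before reading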
# Procedure, shortened: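 Caspase 3/7 activation in HepG2 is measured as rising luminescence after a 16 hr treatment at 37 °C. Values are scaled between DMSO basal and 100 uM tamoxifen, and AC50 is fitted with the Hill equation.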
# [4] = Cellular Toxicity (caspase-3) Jurkat (AID 655);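 also: cells exposed to compound for 16 h at 37 °C before reading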
# Procedure, shortened: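 Jurkat cells (5000/well) in complete medium exposed 16 h at 37 C; caspase-3/7 activity read by Caspase-Glo luminescence after 20 min at room temperature. Normalized to DMSO and 100 uM tamoxifen; AC50 from Hill fits.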
# [5] = Cellular Toxicity (caspase-3) HUV-EC-C (AID 656)
# Procedure, shortened: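 HUV-EC-C cells (1000/well) in complete medium, compound-treated 16 h at 37 °C; caspase-3/7 activity read by Caspase-Glo 3/7 luminescence. Normalized to DMSO (basal) and 100 uM tamoxifen (100%); AC50 from Hill-equation concentration-response fits.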
# [6] = Cellular Toxicity (caspase-3) SHSY5Y (AID 657)
# Procedure, shortened: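 SH-SY5Y human neuroblastoma cells, 1500/well, exposed to compound for 16 hours at 37 °C in complete medium. Caspase-3/7 activity read by Caspase-Glo luminescence after 1 hr at room temperature, normalized to DMSO and 10 uM staurosporine; AC50 from Hill fit.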
# [7] = Cellular Toxicity (caspase-3) BJ (AID 658)
# Procedure, shortened: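 qHTS, BJ fibroblasts, 1000 cells/well; 5 hr preincubation, 16 hr compound, 37 °C; Caspase-Glo 3/7 reagent, 1 hr RT; luminescence. DMSO = 0%, 10 uM staurosporine = 100%. Hill-equation AC50.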
# [8] = Cellular Toxicity (caspase-3) MRC-5 (AID 659); conditions: Potency: caspase-3 activation
# Procedure, shortened: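 MRC-5 fibroblasts, 1500/well; 16 h cpd, 37 °C; Caspase-Glo 3/7, 1 h RT; lumi read. Norm: DMSO = 0%, 10 uM staurosporine = 100%. Hill-fit AC50 from qHTS conc-response.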
# [9] = Cellular Toxicity (caspase-3) Mesangial (AID 660);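 also: cells exposed to compound for 16 h before the caspase read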
# Procedure, shortened: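 Seed cells derived from normal human renal glomeruli, incubate 5 h, add compounds across concentrations and incubate 16 h at 37 °C. Caspase 3/7 activation is then quantified by luciferase light, with AC50 derived by Hill modeling.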
# [10] = Cellular Toxicity (caspase-3) SK-N-SH (AID 661)
# Procedure, shortened: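 Cells were seeded and incubated 5 hr at 37 °C, dosed with compound over a concentration range for 16 hr, then given Caspase-Glo 3/7 reagent for 1 hr at room temperature before luminescence reading.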
# [11] = Cellular Toxicity (caspase-3) H-4-II-E (AID 663); conditions: Potency: caspase-3 activation;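 also: cells exposed to compound for 16 hr before readout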
# Procedure, shortened: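 H-4-II-E rat hepatoma, 1500 cells/well, 5 hr settle at 37 °C; compound 16 hr, 37 °C, complete medium; Caspase-Glo 3/7, 20 min RT; luminescence. DMSO = 0%, 100 uM tamoxifen = 100%; Hill-equation AC50.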
# [12] = Cellular Toxicity (caspase-3) Hek293 (AID 664);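 also: cells exposed to compound for 16 h at 37 °C before readout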
# Procedure, shortened: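 qHTS, HEK293 (human embryonic kidney), 16 h cpd exposure in complete medium. Caspase-3/7 activation = luminescence increase; normalized to DMSO/100 uM tamoxifen; Hill-fit AC50.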
# [13] = Cellular Toxicity (caspase-3) N2a (AID 665); conditions: Potency: caspase-3 activation;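 also: compound exposure lasted 16 h at 37 °C before readout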
# Procedure, shortened: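 Caspase-3/7 activation, measured as increased luminescence from aminoluciferin release, is quantified in mouse N2a cells exposed to compounds for 16 h. Values are normalized to DMSO and 10 uM staurosporine, with AC50 derived by Hill modelling.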
# [14] = Cellular Toxicity (caspase-3) NIH 3T3 (AID 666);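 also: caspase signal read after 16 h compound exposure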
# Procedure, shortened: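 Cells were plated at 1000 per well and incubated 5 hr at 37°C, then compound was added for 16 hr. Caspase-Glo 3/7 reagent followed for 20 min at room temperature before luminescence was read.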
# [15] = Cellular Toxicity (caspase-3) Renal Proximal Tubule (AID 667);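 also: cells exposed to compound for 16 hours at 37 °C before detection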
# Procedure, shortened: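 Freshly isolated primary rat kidney proximal tubule cells, 1000/well, treated 16 hr at 37 °C, then Caspase-Glo 3/7 luminescence after 1 hr. Normalized to DMSO and 10 uM staurosporine; AC50 from Hill fit.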
# [16] = molecular target: Cytochrome P450 3A4 (Homo sapiens) (UniProt P08684); test: qHTS Assay for Activators of Cytochrome P450 3A4 (AID 885); also: nearly all actives have a fitted effect of over 65% in size
# Procedure, shortened: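 CYP3A4 activity: Luciferin-PPXE O-dealkylation, 25uM substrate, 200mM KPO4, RT throughout. Read-out is luciferase luminescence; higher values reflect activation.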
# [17] = molecular target: Cytochrome P450 2D6 (Homo sapiens) (UniProt P10635); test: qHTS Assay for Inhibitors and Substrates of Cytochrome P450 2D6 (AID 891); also: nearly all actives have a fitted effect of over 60% in size; also: potency is read from the fitted curve at half-maximal effect
# Procedure, shortened: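 Luminescent read-out of luciferin formed by 5 nM human CYP2D6 demethylating 30 uM Luciferin-ME EGE (Km level) over 60 min at room temperature after NADPH regeneration addition. Data normalized to full inhibition by 1.43 uM quinidine.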
# [18] = molecular target: Cytochrome P450 3A4 (Homo sapiens) (UniProt P08684); test: qHTS Assay for Inhibitors and Substrates of Cytochrome P450 3A4 (AID 884); also: nearly all actives have a fitted effect of over 50% in size
# Procedure, shortened: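 Luminescent readout of luciferin produced by CYP3A4 (20 nM) dealkylation of Luciferin-PPXE, 25 uM (its KM). NADPH-driven reaction ran 60 min at RT after 10 min compound preincubation; data scaled to 57 uM ketoconazole as 100% inhibition.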
# [19] = molecular target: Guanine nucleotide-binding protein G(i) subunit alpha-1 (Homo sapiens) (UniProt P63096); test: qHTS Assay for Inhibitors of RGS12 GoLoco Motif Activity (Green Fluorophore) (AID 879);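 also: negative values mean loss of peptide binding seen as reduced polarization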
# Procedure, shortened: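 A drop in FITC polarization marked displacement of the FITC-tagged RGS12 GoLoco peptide (10 nM) from Gαi1 (50 nM). Compounds were incubated 10 min at room temperature in Tris pH 7.5 buffer containing 150 mM NaCl, 0.1 mM GDP and 0.05% NP40; unlabeled peptide titration served as control.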
# [20] = molecular target: Cytochrome P450 2C9 (Homo sapiens) (UniProt P11712); test: qHTS Assay for Inhibitors and Substrates of Cytochrome P450 2C9 (AID 883); also: nearly all actives have a fitted effect of over 60% in size; also: potency is read from the fitted curve at half-maximal effect
# Procedure, shortened: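 10nM CYP2C9 + 100uM Luciferin-H (=KM), 25mM KPO4; cpd 10 min 37C; NADPH regen, 60 min 37C; stop/detect with P450 Glo-Buffer 20 min; luminescence. Norm. to 57uM sulphaphenazole as full inhibition.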
# Sequence of Cytochrome P450 3A4 (Homo sapiens) (P08684 whole entry, looked up): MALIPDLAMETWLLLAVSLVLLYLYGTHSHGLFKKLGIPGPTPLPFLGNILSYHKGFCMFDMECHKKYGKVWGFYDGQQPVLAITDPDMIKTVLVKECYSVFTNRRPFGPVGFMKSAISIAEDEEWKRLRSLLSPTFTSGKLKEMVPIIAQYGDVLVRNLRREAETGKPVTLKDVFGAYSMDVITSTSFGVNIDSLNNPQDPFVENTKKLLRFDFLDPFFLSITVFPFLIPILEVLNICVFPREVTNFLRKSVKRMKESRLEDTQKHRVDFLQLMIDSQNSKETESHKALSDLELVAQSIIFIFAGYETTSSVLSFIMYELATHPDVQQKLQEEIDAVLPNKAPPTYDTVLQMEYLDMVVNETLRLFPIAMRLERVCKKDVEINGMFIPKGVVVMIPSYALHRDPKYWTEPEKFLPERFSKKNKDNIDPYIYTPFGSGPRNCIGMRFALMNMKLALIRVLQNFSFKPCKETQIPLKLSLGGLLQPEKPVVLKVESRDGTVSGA
# Sequence of 3',5'-cyclic-AMP phosphodiesterase 4B (Homo sapiens) (Q07343 whole entry, looked up): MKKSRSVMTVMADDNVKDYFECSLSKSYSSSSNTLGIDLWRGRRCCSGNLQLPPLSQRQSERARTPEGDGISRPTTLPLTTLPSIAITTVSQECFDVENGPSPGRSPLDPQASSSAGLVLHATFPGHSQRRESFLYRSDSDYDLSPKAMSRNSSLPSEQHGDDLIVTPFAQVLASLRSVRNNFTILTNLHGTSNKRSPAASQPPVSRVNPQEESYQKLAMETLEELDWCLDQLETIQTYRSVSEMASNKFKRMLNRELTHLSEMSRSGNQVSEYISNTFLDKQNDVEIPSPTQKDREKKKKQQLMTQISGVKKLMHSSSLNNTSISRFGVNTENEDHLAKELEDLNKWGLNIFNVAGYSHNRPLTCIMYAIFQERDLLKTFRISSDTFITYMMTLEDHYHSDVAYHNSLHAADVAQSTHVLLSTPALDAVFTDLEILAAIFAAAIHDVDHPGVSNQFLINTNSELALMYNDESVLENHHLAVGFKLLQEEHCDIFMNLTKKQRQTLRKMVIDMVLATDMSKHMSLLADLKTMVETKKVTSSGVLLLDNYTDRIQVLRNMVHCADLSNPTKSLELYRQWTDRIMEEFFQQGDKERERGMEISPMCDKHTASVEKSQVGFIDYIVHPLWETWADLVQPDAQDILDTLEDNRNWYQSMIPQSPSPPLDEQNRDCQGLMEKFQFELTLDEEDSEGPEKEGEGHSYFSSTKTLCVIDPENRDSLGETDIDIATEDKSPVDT
# Sequence of Cytochrome P450 2D6 (Homo sapiens) (P10635 whole entry, looked up): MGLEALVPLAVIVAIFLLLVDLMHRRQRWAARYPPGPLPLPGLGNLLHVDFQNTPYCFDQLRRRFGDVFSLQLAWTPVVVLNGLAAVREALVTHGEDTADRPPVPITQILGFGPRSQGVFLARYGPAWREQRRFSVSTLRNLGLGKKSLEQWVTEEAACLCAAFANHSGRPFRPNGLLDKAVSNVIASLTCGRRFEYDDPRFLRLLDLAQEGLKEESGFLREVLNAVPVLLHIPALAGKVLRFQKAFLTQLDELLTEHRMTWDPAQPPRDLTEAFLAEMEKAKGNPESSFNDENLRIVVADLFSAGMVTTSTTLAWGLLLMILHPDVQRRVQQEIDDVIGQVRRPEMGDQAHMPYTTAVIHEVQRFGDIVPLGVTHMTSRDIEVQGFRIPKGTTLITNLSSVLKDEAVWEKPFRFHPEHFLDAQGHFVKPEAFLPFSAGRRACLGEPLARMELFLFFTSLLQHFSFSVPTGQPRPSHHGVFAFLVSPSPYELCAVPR
# Sequence of Cytochrome P450 2C9 (Homo sapiens) (P11712 whole entry, looked up): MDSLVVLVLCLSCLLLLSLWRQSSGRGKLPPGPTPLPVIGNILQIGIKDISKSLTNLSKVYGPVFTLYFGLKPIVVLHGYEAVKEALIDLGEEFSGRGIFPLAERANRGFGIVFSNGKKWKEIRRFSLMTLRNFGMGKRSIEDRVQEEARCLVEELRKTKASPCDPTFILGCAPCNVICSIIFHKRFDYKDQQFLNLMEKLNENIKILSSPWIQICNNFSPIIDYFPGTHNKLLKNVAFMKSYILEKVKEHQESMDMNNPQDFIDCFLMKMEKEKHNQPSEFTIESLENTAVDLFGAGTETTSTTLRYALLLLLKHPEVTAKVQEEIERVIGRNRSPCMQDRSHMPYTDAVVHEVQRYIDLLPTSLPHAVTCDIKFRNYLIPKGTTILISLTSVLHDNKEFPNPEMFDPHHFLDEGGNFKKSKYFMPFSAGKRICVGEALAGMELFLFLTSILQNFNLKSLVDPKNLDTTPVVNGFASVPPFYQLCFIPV
# Sequence of Guanine nucleotide-binding protein G(i) subunit alpha-1 (Homo sapiens) (P63096 whole entry, looked up): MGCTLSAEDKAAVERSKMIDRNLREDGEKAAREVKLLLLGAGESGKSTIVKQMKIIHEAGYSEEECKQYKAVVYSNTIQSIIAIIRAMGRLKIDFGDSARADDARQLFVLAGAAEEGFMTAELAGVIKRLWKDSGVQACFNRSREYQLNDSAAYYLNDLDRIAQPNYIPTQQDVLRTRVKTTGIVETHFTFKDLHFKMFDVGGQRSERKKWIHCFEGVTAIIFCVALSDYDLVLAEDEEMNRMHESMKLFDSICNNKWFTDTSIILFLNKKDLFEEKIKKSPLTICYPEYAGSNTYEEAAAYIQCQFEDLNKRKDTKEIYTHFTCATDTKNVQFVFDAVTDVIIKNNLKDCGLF
compound,measurement,setting,value
NC(=NCCCCCCN=C(N)/N=C(\N)Nc1ccc(Cl)cc1)/N=C(\N)Nc1ccc(Cl)cc1,Potency,[1],31.6 µM (active)
same,outcome,[2],inactive
same,Potency,[3],inactive
same,Potency,[4],inactive
same,outcome,[5],inactive
same,Potency,[6],inactive
same,outcome,[7],inactive
same,Potency,[8],inactive
same,outcome,[9],inactive
same,Potency,[10],inactive
same,Potency,[11],inactive
same,outcome,[12],inactive
same,Potency,[13],inactive
same,Potency,[14],inactive
same,outcome,[15],inactive
same,Potency,[16],inactive
same,Potency,[17],7.94 µM (active)
O=C(OCCOCCO)c1ccccc1Nc1cccc(C(F)(F)F)c1,outcome,[2],inactive
CC(C)(Oc1ccc(Cl)cc1)C(=O)O,outcome,[2],inactive
CN1CCN(CCCN2c3ccccc3Sc3ccc(S(=O)(=O)N(C)C)cc32)CC1,outcome,[2],inactive
Oc1c(Cl)cc(Cl)cc1Sc1cc(Cl)cc(Cl)c1O,"activity change, negative = cytotoxicity",[1],-28.4%
same,Potency,[3],inactive
same,outcome,[5],inactive
same,Potency,[6],inactive
same,outcome,[7],inactive
same,Potency,[8],inactive
same,outcome,[9],inactive
same,Potency,[10],inactive
same,Potency,[11],inactive
same,Potency,[13],inactive
same,Potency,[14],inactive
same,outcome,[15],inactive
same,Potency,[16],inactive
O=c1ccc2ccccc2o1,"activity change, negative = cytotoxicity",[1],4.05%
same,Potency,[3],inactive
same,Potency,[4],inactive
same,outcome,[5],inactive
same,Potency,[6],inactive
same,outcome,[7],inactive
same,Potency,[8],inactive
same,outcome,[9],inactive
same,Potency,[10],inactive
same,Potency,[11],inactive
same,outcome,[12],inactive
same,Potency,[13],inactive
same,Potency,[14],inactive
same,outcome,[15],inactive
same,Potency,[18],inactive
O=C1OC(c2ccc(O)cc2)(c2ccc(O)cc2)c2ccccc21,"activity change, negative = cytotoxicity",[1],-12.7%
same,Potency,[3],inactive
same,Potency,[4],inactive
same,outcome,[5],inactive
same,Potency,[6],inactive
same,outcome,[7],inactive
same,Potency,[8],inactive
same,outcome,[9],inactive
same,Potency,[10],inactive
same,Potency,[11],inactive
same,outcome,[12],inactive
same,Potency,[13],inactive
same,Potency,[14],inactive
same,outcome,[15],inactive
same,Potency,[16],inactive
Oc1ccc(O)cc1,"activity change, negative = cytotoxicity",[1],-96.1% (active)
same,outcome,[2],inactive
same,Potency,[3],inactive
same,Potency,[4],inactive
same,outcome,[5],inactive
same,Potency,[6],inactive
same,outcome,[7],inactive
same,Potency,[8],inactive
same,outcome,[9],inactive
same,Potency,[10],inactive
same,outcome,[12],inactive
same,Potency,[13],inactive
same,outcome,[15],inactive
same,outcome,[19],inactive
same,Potency,[20],inactive
same,Potency,[16],inactive
same,Potency,[17],inactive
CC(O)C(=O)O (stereo not given),"activity change, negative = cytotoxicity",[1],-3.83%
same,Potency,[3],inactive
same,Potency,[4],inactive
same,outcome,[5],inactive
same,Potency,[6],inactive
same,outcome,[7],inactive
same,Potency,[8],inactive
same,outcome,[9],inactive
same,Potency,[10],inactive
same,Potency,[11],inactive
same,outcome,[12],inactive
same,Potency,[13],inactive
same,Potency,[14],inactive
same,outcome,[15],inactive
same,Potency,[18],inactive
CN(C)/N=N/c1nc[nH]c1C(N)=O,"activity change, negative = cytotoxicity",[1],-2.47%
same,Potency,[3],inactive
same,Potency,[4],inactive
same,outcome,[5],inactive
same,Potency,[6],inactive
same,outcome,[7],inactive
same,Potency,[8],inactive
same,outcome,[9],inactive
same,Potency,[10],inactive
same,Potency,[11],inactive
same,outcome,[12],inactive
same,Potency,[13],inactive
same,Potency,[14],inactive
same,outcome,[15],inactive
same,Potency,[18],inactive
C=CCc1ccc(O)c(OC)c1,"activity change, negative = cytotoxicity",[1],5.14%
same,Potency,[3],inactive
same,Potency,[4],inactive
same,outcome,[5],inactive
same,Potency,[6],inactive
same,outcome,[7],inactive
same,Potency,[8],inactive
same,outcome,[9],inactive
same,Potency,[10],inactive
same,Potency,[11],inactive
same,outcome,[12],inactive
same,Potency,[13],inactive
same,Potency,[14],inactive
same,outcome,[15],inactive
C=C(CC)C(=O)c1ccc(OCC(=O)O)c(Cl)c1Cl,"activity change, negative = cytotoxicity",[1],-21.9%
same,outcome,[2],inactive
same,Potency,[3],inactive
same,Potency,[4],inactive
same,outcome,[5],inactive
same,Potency,[6],inactive
same,outcome,[7],inactive
same,Potency,[8],inactive
same,outcome,[9],inactive
same,Potency,[10],inactive
same,Potency,[11],inactive
same,outcome,[12],inactive
same,Potency,[13],inactive
same,Potency,[14],inactive
same,outcome,[15],inactive
same,Potency,[20],0.631 µM (active)
same,Potency,[18],inactive
O=C(O)CCCCC(=O)O,"activity change, negative = cytotoxicity",[1],3.41%
same,Potency,[3],inactive
same,Potency,[4],inactive
same,outcome,[5],inactive
same,Potency,[6],inactive
same,outcome,[7],inactive
same,Potency,[8],inactive
same,outcome,[9],inactive
same,Potency,[10],inactive
same,Potency,[11],inactive
same,outcome,[12],inactive
same,Potency,[13],inactive
same,Potency,[14],inactive
same,outcome,[15],inactive
same,Potency,[18],inactive
NCCc1ccn[nH]1,outcome,[2],inactive
C[C@@H](CN(C)C)CN1c2ccccc2Sc2ccccc21,outcome,[2],inactive
C[C@H](O)C(=O)Nc1c(I)c(C(=O)NC(CO)CO)c(I)c(C(=O)NC(CO)CO)c1I,outcome,[2],inactive
CCCCCCc1ccc(O)cc1O,"activity change, negative = cytotoxicity",[1],-9.3%
same,Potency,[3],inactive
same,Potency,[4],inactive
same,outcome,[5],inactive
same,Potency,[6],inactive
same,outcome,[7],inactive
same,Potency,[8],inactive
same,outcome,[9],inactive
same,Potency,[10],inactive
same,Potency,[11],inactive
same,outcome,[12],inactive
same,Potency,[13],inactive
same,Potency,[14],inactive
same,outcome,[15],inactive
CC(C)N=C(N)/N=C(\N)Nc1ccc(Cl)cc1,outcome,[2],inactive
C[C@H]1[C@H](NC(=O)/C(=N/OC(C)(C)C(=O)O)c2csc(N)n2)C(=O)N1S(=O)(=O)O (stereo in doubt),outcome,[2],inactive

# From PubChem BioAssay (NCATS)
